Source: PubChem BioAssay
TbPYK inhibitor = inhibitors of Trypanosoma brucei pyruvate kinase; TbPYK enzyme, Kinase-Glo Plus ATP luminescence, 45 min; hit rate 0.12% among 410,000; Q57TT1; Potency, µM (doses to about 76.8 µM), without a hit: top-dose activity, negative = inhibition, most hits filed as inhibitors; also: potency is read from the fitted curve at half-maximal effect; nearly all actives have a fitted effect of over 50% in size
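Quantitative HTS: titrated library compounds versus trypanosomal pyruvate kinase in TEA buffer (pH 7.2) containing KCl, MgCl2, BSA and Tween-20. Reactions were initiated with ADP, 130 uM final. Kinase-Glo Plus luminescence was read after 45 min at RT.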
Giardia FBPA inh = Giardia lamblia aldolase inhibition; A8B2U2; purified Giardia FBPA; Potency, µM (highest dose often 59.6 µM), for the others: top-dose activity, negative = inhibition, most hits filed as inhibitors; hit rate 0.71% among 290,000; AID 2451; also: potency is read from the fitted curve at half-maximal effect; nearly all actives have a fitted effect of over 55% in size
Target sequence (A8B2U2 whole entry, looked up): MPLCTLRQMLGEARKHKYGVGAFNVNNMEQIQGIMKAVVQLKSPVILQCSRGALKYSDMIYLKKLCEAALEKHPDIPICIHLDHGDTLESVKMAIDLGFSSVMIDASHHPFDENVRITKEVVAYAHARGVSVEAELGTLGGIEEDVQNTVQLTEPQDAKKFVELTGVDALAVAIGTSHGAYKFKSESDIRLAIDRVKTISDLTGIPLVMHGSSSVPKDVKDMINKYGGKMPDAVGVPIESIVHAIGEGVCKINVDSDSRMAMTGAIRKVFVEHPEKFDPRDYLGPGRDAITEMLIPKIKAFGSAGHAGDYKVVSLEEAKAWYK
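Giardia FBPA (40 nM reagent) was preincubated 10 min at RT with compound (up to 57.5 uM final), then substrate plus GAPDH/TPI/NAD/arsenate coupling system with diaphorase/resazurin was added; resorufin fluorescence (525/598 nm) was read after 20 min.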
HCMV inh = human cytomegalovirus inhibition. HFF cells, HCMV-luciferase reporter, 72 h; hits give low values. activity change, negative = inhibition, % at 57.5 µM. hit rate 4.5% among 410,000. AID 1259415; in the data active = activity change below about -60%; inconclusive = no clear call, values can overlap the other calls; inactive = above about -39%
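Human foreskin fibroblasts infected with luciferase-reporter HCMV at MOI 1 PFU/cell, compounds at two doses. Luciferase measured 72 h post infection; normalized to buffer-only basal and Salinomycin (10uM) controls.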
FMDV antiviral = foot and mouth disease virus antiviral activity | Potency, µM (doses to about 57.9 µM), inactives show at the highest dose activity change, negative = inhibition, hits mostly inhibitors | FMDV antiviral cell-based qHTS | hit rate 1.2% among 410,000; calls by dose curve; tested in HEK293T cells; also: read-out not given here; potency is read from the fitted curve at half-maximal effect; nearly all actives have a fitted effect of over 45% in size
RE007 growth inh = less growth of the S. pombe RE007 Vpr strain; S. pombe RE007 Vpr strain, BacTiter-Glo ATP luminescence, 24 h; Potency, µM (top dose mostly 92.2 µM), for the others: at the top dose activity change, negative = less growth, hits mostly inhibitors; hit rate 0.21% among 360,000; AID 651644; active = well fitted falling curve with a large enough effect; inconclusive = small, poorly fitted or top-dose-only effect; inactive = no such curve, though single readings can be large or run the other way; also: potency is read from the fitted curve at half-maximal effect; nearly all actives have a fitted effect of over 50% in size
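Fission yeast RE007 carrying one integrated HIV-1 vpr copy, seeded at OD 0.01 in PMG+AL medium with 23 nL pinned compound. Grown 24 h at 30 degrees; viability read by BacTiter-Glo luminescence after 5 min.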
Sm TGR inh = S. mansoni TGR enzyme inhibition | purified TGR, DTNB reduction, TNB absorbance 405 nm | hit rate 3% among 360,000 | Potency, µM (highest dose often 114 µM), without a hit: at the top dose activity change, negative = inhibition, most hits filed as inhibitors | Q962Y6 | AID 485364; also: potency is read from the fitted curve at half-maximal effect; nearly all actives have a fitted effect of over 60% in size
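First, TGR (20 nM dispensed) and NADPH were mixed with compound. Second, a 15 min room-temperature incubation followed. Third, further NADPH and then DTNB were added to start the reaction. Finally, TNB absorbance was monitored kinetically.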
* = called active by the depositor; ? = inconclusive; nt = not tested or not shown; ! = not confirmed by another sample; [ ] = dose if it differs, or a comment. Compounds with a hit are over-represented: about 7.7% of the library has one in this group of screens. Unless noted, calls follow the shape of the dose curve; as a rule, active = well fitted curve in the direction sought with a large enough effect; inconclusive = small, poorly fitted or top-dose-only effect, or another doubt; inactive = no such curve, though single readings can be large; an effect the other way counts as inactive or inconclusive. % is scaled to controls: 0 for no effect and ±100 for the full control effect.

SMILES | TbPYK inhibitor | Giardia FBPA inh | HCMV inh | FMDV antiviral | RE007 growth inh | Sm TGR inh
N#C/C(=C\c1ccncc1)C(=O)Nc1ccc(C(=O)O)cc1 | -1.0% | -9.5% | -99.1* | -14.7% | 6.1% | 0.2%
COc1cccc(C(=O)c2cn(CC(=O)Nc3cccc(Cl)c3C)c3nc(C)ccc3c2=O)c1 | 3.1% | nt | -0.6 | -23.7% | nt | -1.6%
CCOc1ccc2cc(C3CC(c4ccco4)=NN3S(=O)(=O)c3ccccc3)c(Cl)nc2c1 (configuration not stated) | 2.6% | -7.4% | 17.5 | 7.3% | 12.3% | -3.4%
O=C(/C=C/c1ccco1)NCc1ccc(F)cc1 | ? | -0.5% | 2.0 | 31.5% | -6.7% | 3.16µM*
Cc1cc2c(c(-c3ccc4nc(C)ccc4c3)c1)OC(CNC(=O)Cc1ccn(C)c1)C2 (configuration not stated) | nt | nt | nt | 5.4% | nt | nt
Cc1ccc2nc(Cl)c3cc(C(=O)NCCCN4CCC(C)CC4)sc3c2c1 | -1.2% | nt | 5.4 | -12.8% | nt | 0.3%
CC1(C)OC(=O)C(=NNc2ccc(C(=O)O)cc2)C(=O)O1 | 4.7% | -3.6% | -90.0* | -10.9% | 18.2% | -2.5%
CC(=O)OC(C#CCN1CCOCC1)c1ccccc1 (configuration not stated) | nt | -15.3% | 33.3 | 2.3% | -19.4%[3.69 µM] | -16.5%
O=C(Nc1ccccc1)c1nnsc1S(=O)c1ccc(Cl)cc1 (configuration not stated) | ? | -18.7% | -103.7* | -16.4% | 2.82µM* | 0.1µM*
Cc1ccc([N+](=O)[O-])cc1S(=O)(=O)N1CCn2cccc2C1c1ccccc1 (configuration not stated) | 2.5% | nt | -15.9 | -13.6% | nt | 4.5%
O=C(NCc1ccncc1)c1csc(N2CCN(Cc3cccc(C(F)(F)F)c3)C2=O)n1 | nt | nt | -13.3 | nt | nt | nt
Cc1ccc(NC(=O)Cn2cnc(C(=O)Nc3ccc(C)c(C)c3)n2)cc1C | 2.5% | nt | -0.6 | -9.6% | 4.2% | nt
Cc1cc(Cl)ccc1NC(=S)NCc1ccco1 | 2.0% | -1.7% | -61.2* | 0.0% | -2.9% | -26.9%
CC(=O)Nc1ccc(OCCOc2ccc([N+](=O)[O-])cc2)cc1 | 2.8% | 1.1% | -72.1* | -14.3% | nt | 2.9%
O=C(OCC(=O)N1CCN(c2ccccc2)CC1)c1ccc2ccccc2n1 | -5.8% | 1.6% | 52.2 | 0.0% | -19.8% | 44.7µM*
COc1cccc(OCCSc2nnc3sc4ccccc4n23)c1 | 4.7% | 15.8µM* | 39.3 | -8.6% | 16.4% | 6.5%
O=C(c1n[nH]c2c1CCCC2)N1CCOc2ccc(C(O)C3CCCCC3)cc2C1 (configuration not stated) | nt | nt | nt | -12.1% | nt | nt
CCOC(=O)N1CCN(Cc2ccc(O)c3ncccc23)CC1 | 6.4% | -9.1% | -30.7 | -12.9% | -27.3% | 0.282µM*
CSc1nc(C)cc(Nc2cccc(C(=O)O)c2)n1 | 0.8% | nt | 22.3 | 0.0% | nt | -1.5%
COc1ccc(OC)c(N(CC(=O)NCc2ccccc2)S(=O)(=O)c2ccc(OC)c(OC)c2)c1 | 1.0% | nt | -24.0 | -0.6% | 1.5% | 25.1µM*
CCN(CC)S(=O)(=O)c1cccc(NC(=O)COC(=O)c2[nH]c(C)c(C(C)=O)c2C)c1 | 2.4% | nt | -85.0* | 11.2µM* | 7.4% | nt
COc1ccc(CCNC(=O)C(=O)NCC(c2cccs2)S(=O)(=O)c2ccc(C)cc2)cc1 (configuration not stated) | 8.1% | nt | -16.1 | 20µM* | nt | -20.4%
O=c1c2ccccc2oc2c1ccc1ccccc12 | 5.1% | nt | nt | 44.9% | -15.2% | nt
O=C1c2ccccc2NC(c2ccc(-c3ccc(F)cc3)o2)N1O (configuration not stated) | -4.2% | nt | -23.3 | 6.7% | nt | ?
CCN(Cc1ccccc1)C(=O)CCNS(=O)(=O)c1ccc2c(c1)CC(C)N2C(C)=O (configuration not stated) | 1.5% | -3.3% | -71.8*! | -5.2% | 16.0% | -14.1%
O=C(c1cc(COc2ccc3ncccc3c2)on1)N1CCC(O)CC1 | -1.1% | -3.5% | -82.4* | -26.8% | 4.7% | 11.0%
O=C(NC1C2CCCC1CN(C1CC1)C2)c1ccc(Cl)cc1 (configuration not stated) | 5.4% | -24.4% | -63.9* | ? | 5.0% | 79.7%
NNC(=O)CCN(Cc1ccco1)S(=O)(=O)c1ccc(Cl)cc1 | -0.5% | 7.3% | -66.6* | -14.7% | -10.9% | -2.6%
CS(=O)(=O)n1nc(OC(=O)c2cccs2)cc1N | -13.4% | 5.6% | 7.1 | 12.9% | -1.3% | 39.8µM*
